Source: PubChem (National Center for Advancing Translational Sciences (NCATS))
An excerpt weighted towards active compounds, which were near 19% of everything screened.
HT1080 IDH1KD tx = kills HT-1080 cells with IDH1 knockdown; HT-1080 IDH1 knockdown viability, ATP luminescence, 48 h; Potency, µM (series often up to 46.1 µM), for the others: at the highest dose activity, negative = toxicity, hits mostly cytotoxic; 360,000 tested, 2% active;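 also: potency is read from the fitted curve at half-maximal effect; 0% = DMSO wells and -100% = cell-free medium wells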
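Luminescent ATP read-out (CellTiter-Glo, 10 min at room temperature) after 48 h compound exposure at 37 °C gave viability of IDH1-knockdown HT-1080 cells. Activity was normalised to DMSO and cell-free wells, then fitted as concentration-response curves.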
TDP1 cell noCPT = qHTS for Inhibitors of human tyrosyl-DNA phosphodiesterase 1 (TDP1): qHTS in cells in absence of CPT; Potency, µM (titrated, usually from 46.2 µM), for inactives: top-dose activity change, negative = growth inhibition, most hits filed as inhibitors; DT40 Tdp1-/- hTDP1 cells, no CPT, ATP luminescence, 48 h; 420,000 tested, 15% active; also: potency is read from the fitted curve at half-maximal effect; nearly all actives have a fitted effect of over 55% in size
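Growth of hTDP1-complemented DT40 Tdp1-knockout cells is measured by ATP luminescence after at least 48 hr compound exposure at 37 °C, with DMSO substituting for the 20 nM CPT used in the parallel screen.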
ELG1 DNA repair = blocks ELG1-dependent DNA repair in HEK293T cells; HEK293T ELG1-luciferase reporter, luminescence, 16 h; DNA damage induced by 5-fluorouridine; Potency, µM (series often up to 46.1 µM), inactives show at the top dose activity change, negative = inhibition, most hits filed as inhibitors; 330,000 tested, 2.3% active; AID 504467; also: potency is read from the fitted curve at half-maximal effect; nearly all actives have a fitted effect of over 55% in size
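5-Fluorouridine DNA damage + compound/DMSO, 2,000 cells/well, 16 h, 37 °C/5% CO2. ONE-Glo, 30 min RT, luminescence. Readout = decrease in reporter signal.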
HT1080NT lethal = kills 2HG-producing HT-1080-NT fibrosarcoma cells. HT-1080-NT fibrosarcoma viability, CellTiter-Glo ATP luminescence, 48 h. 360,000 tested, 1.6% active. Potency, µM (doses to about 46.1 µM), inactives show top-dose activity, negative = less viability, hits mostly cytotoxic;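 also: NT is the 2HG producing partner of a matched IDH1 knockdown line; potency is read from the fitted curve at half-maximal effect; 0% = DMSO-treated cells and -100% = media-only wells without cells; nearly all actives have a fitted effect of over 55% in size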
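Viability of the 2HG-overproducing fibrosarcoma line after 48 hours of compound exposure at 37 degrees C was determined by luminescence with CellTiter-Glo, and concentration-effect curves were then fitted and categorized.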
IL-1B inflam inh = inflammasome signaling inhibition, IL-1 beta readout | THP-1 LPS/ATP IL-1B secretion, AlphaLISA, 16 h; hits give low values | activity change, % at 57.5 µM | 360,000 tested, 4.7% active; in the data active = activity change below about -50%; inconclusive = mostly about -30% to -49%
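THP-1 cells pretreated 1 hr with compounds (up to 57.5 uM final), then stimulated with LPS (250 ng/mL final) plus ATP (1.25 mM final); secreted IL-1B measured by AlphaLISA after 16 hr, decreased signal indicating inhibition.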
TDP1 cell CPT = DT40-hTDP1 cell growth loss with CPT; 420,000 tested, 12% active; chicken DT40 Tdp1-/-;hTDP1 cells + 20 nM CPT, ATP luminescence, 48 h; Potency, µM (series often up to 46.2 µM), for inactives: at the highest dose activity change, negative = growth inhibition, hits mostly inhibitors; AID 686979; also: potency is read from the fitted curve at half-maximal effect; nearly all actives have a fitted effect of over 55% in size
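Cell growth measured by CellTiter-Glo luminescence after a minimum 48 h, 37 C compound exposure with 20 nM CPT in Tdp1-knockout DT40 cells stably expressing hTDP1, seeded 400/well; qHTS titration format.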
* marks the source's active call; other numbers are inactive results; [ ] = remark or other dose. Unless noted, calls follow the shape of the dose curve; as a rule, active = well fitted curve in the direction sought with a large enough effect; inconclusive = small, poorly fitted or top-dose-only effect, or another doubt; inactive = no such curve, though single readings can be large; an effect the other way counts as inactive or inconclusive. Unless noted, % is scaled to controls: 0 for no effect and ±100 for the full control effect.

Results for COc1ccccc1N(C)S(=O)(=O)c1ccc(C(=O)OCC(N)=O)cc1 ?
HT1080 IDH1KD tx: inconclusive; TDP1 cell noCPT: -30%; ELG1 DNA repair: 1%; HT1080NT lethal: -5%; IL-1B inflam inh: 15; TDP1 cell CPT: 18%

How did Cc1cccc(C)c1C(O)c1ncc(-c2ccc(Cl)cc2)[nH]1 (stereo not drawn) do in these assays?
HT1080 IDH1KD tx: -17%; TDP1 cell noCPT: inconclusive; HT1080NT lethal: -8%; IL-1B inflam inh: inconclusive; TDP1 cell CPT: -27%

Results for Cc1ccccc1C(=O)O/N=C(\N)Cc1cccs1 ?
HT1080 IDH1KD tx: 18µM*; TDP1 cell noCPT: -22%; ELG1 DNA repair: inconclusive; HT1080NT lethal: inconclusive; IL-1B inflam inh: -61*; TDP1 cell CPT: inconclusive

What do the screens show for `COc1ccccc1-c1nnc(C2CCN(S(=O)(=O)c3ccc(F)c(C)c3)CC2)o1`?
TDP1 cell noCPT: inconclusive; TDP1 cell CPT: 15µM*

Results for Cn1ncc(Cl)c1C(=O)Nc1ccncc1 ?
HT1080 IDH1KD tx: 2%; TDP1 cell noCPT: -11%; ELG1 DNA repair: -13%; HT1080NT lethal: 7%; IL-1B inflam inh: inconclusive; TDP1 cell CPT: -3%

How did CCCNS(=O)(=O)c1ccc(CCC(=O)N2CCN(c3ccc(F)cc3)CC2)cc1 do in these assays?
HT1080 IDH1KD tx: 1%; TDP1 cell noCPT: inconclusive; ELG1 DNA repair: inconclusive; HT1080NT lethal: 2%; IL-1B inflam inh: 0; TDP1 cell CPT: inconclusive

What do the screens show for `Cc1ccc(NC(=S)N2CCN(c3ccccn3)CC2)cc1C`?
HT1080 IDH1KD tx: 8%; TDP1 cell noCPT: -10%; ELG1 DNA repair: -13%; HT1080NT lethal: 4%; IL-1B inflam inh: -1; TDP1 cell CPT: -15%

Results for Cc1cc(C)c2nc(N(Cc3cccnc3)C(=O)CCS(=O)(=O)c3ccccc3)sc2c1 ?
TDP1 cell noCPT: 4.6µM*; TDP1 cell CPT: 4.6µM*

How did O=C(NNC1=C(C(=O)C(F)(F)F)CCC1)c1ccccc1Cl do in these assays?
HT1080 IDH1KD tx: inconclusive; TDP1 cell noCPT: 1µM*; ELG1 DNA repair: inconclusive; HT1080NT lethal: 15µM*; IL-1B inflam inh: 67; TDP1 cell CPT: 1.3µM*

What do the screens show for `CCOc1ccccc1NC(=O)C(C)n1nnc2sc3c(c2c1=O)CCCC3` (stereo not drawn)?
TDP1 cell noCPT: 15µM*; TDP1 cell CPT: inconclusive

How did Cc1cc(C)c(Cn2c(C(O)c3ccccc3)nc3ccccc32)c(C)c1 (stereo not drawn) do in these assays?
TDP1 cell noCPT: 9.2µM*; TDP1 cell CPT: 18µM*

What do the screens show for `CNNC(=S)Nc1cccc(C(F)(F)F)c1`?
HT1080 IDH1KD tx: 5%; TDP1 cell noCPT: 1%; ELG1 DNA repair: 4%; HT1080NT lethal: 4%; IL-1B inflam inh: 0; TDP1 cell CPT: 1%

How did CC(C)CN1CCC(=O)N([C@H](COc2ccccc2)Cc2ccccc2)CC1 do in these assays?
HT1080 IDH1KD tx: -1%; TDP1 cell noCPT: 11µM*; ELG1 DNA repair: -23%; HT1080NT lethal: -1%; IL-1B inflam inh: -8; TDP1 cell CPT: 23µM*

How did Cc1ccc(/C=C2\SC(=O)N(CCNC(=O)C3CSC4(C)CCC(=O)N34)C2=O)cc1 (stereo not drawn) do in these assays?
HT1080 IDH1KD tx: 6%; TDP1 cell noCPT: 15µM*; ELG1 DNA repair: 1%; HT1080NT lethal: 5%; IL-1B inflam inh: inconclusive; TDP1 cell CPT: inconclusive

How did C[C@H](CO)N1C[C@H](C)[C@@H](CN(C)S(=O)(=O)c2ccc(F)cc2)Oc2ccc(NC(=O)C3CCCCC3)cc2C1=O do in these assays?
HT1080 IDH1KD tx: 4%; TDP1 cell noCPT: 16µM*; ELG1 DNA repair: -3%; HT1080NT lethal: 0%; IL-1B inflam inh: -23; TDP1 cell CPT: inconclusive

How did Cc1cc(C)c2c(CC(=O)Nc3ccccc3C(F)(F)F)coc2c1 do in these assays?
TDP1 cell noCPT: 14%; TDP1 cell CPT: -2%

How did O=[N+]([O-])c1cc(CN2CCCC2)ccc1Sc1ccc(Cl)cc1 do in these assays?
HT1080 IDH1KD tx: inconclusive; TDP1 cell noCPT: 8.2µM*; ELG1 DNA repair: 2%; HT1080NT lethal: -26%; IL-1B inflam inh: -12; TDP1 cell CPT: 10µM*

What do the screens show for `Cc1cccc(COC[C@H](Cc2ccccc2)N2CCN(C(=O)c3cccc(C)c3)CCC2=O)c1`?
HT1080 IDH1KD tx: inconclusive; TDP1 cell noCPT: inconclusive; HT1080NT lethal: inconclusive; IL-1B inflam inh: -13; TDP1 cell CPT: inconclusive

Results for COc1cc2c(cc1OC)C(COc1ccc([N+](=O)[O-])cc1)N(C(C)=O)CC2 (stereo not drawn) ?
HT1080 IDH1KD tx: -20%; TDP1 cell noCPT: 18µM*; ELG1 DNA repair: 8.2µM*; HT1080NT lethal: inconclusive; IL-1B inflam inh: -4; TDP1 cell CPT: 23µM*

What do the screens show for `Cc1ccc(/C=C/c2onc(C)c2S(=O)(=O)N2CCC(C(=O)Nc3ccc(OC(F)(F)F)cc3)CC2)cc1`?
TDP1 cell noCPT: 13µM*; TDP1 cell CPT: 12µM*

How did Cc1cc(C(=O)NCc2csc(-c3ccccc3)n2)no1 do in these assays?
HT1080 IDH1KD tx: 2%; TDP1 cell noCPT: 14%; ELG1 DNA repair: inconclusive; HT1080NT lethal: 4%; IL-1B inflam inh: 18; TDP1 cell CPT: -5%

How did CCOC(=O)c1cnc2ccc(OCC)cc2c1NCCCN1CCOCC1 do in these assays?
HT1080 IDH1KD tx: -5%; TDP1 cell noCPT: 18µM*; ELG1 DNA repair: -25%; HT1080NT lethal: -1%; IL-1B inflam inh: -53*; TDP1 cell CPT: 18µM*

How did Cc1cc(=O)[nH]c2c(C)c(N)ccc12 do in these assays?
HT1080 IDH1KD tx: 2%; TDP1 cell noCPT: -6%; ELG1 DNA repair: -2%; HT1080NT lethal: -2%; IL-1B inflam inh: -1; TDP1 cell CPT: -2%

How did CCOc1ccc(-c2ccc(SCc3ccccn3)nn2)cc1 do in these assays?
HT1080 IDH1KD tx: -18%; TDP1 cell noCPT: 23µM*; ELG1 DNA repair: 5%; HT1080NT lethal: -11%; IL-1B inflam inh: -12; TDP1 cell CPT: inconclusive

Results for CCOC(=O)N1CCc2c(sc3nc(SC(C)C)n(N)c(=O)c23)C1 ?
HT1080 IDH1KD tx: -17%; TDP1 cell noCPT: 23µM*; ELG1 DNA repair: inconclusive; HT1080NT lethal: -9%; IL-1B inflam inh: -23; TDP1 cell CPT: 9.2µM*

What do the screens show for `COc1ccc(NS(=O)(=O)c2ccc3c(c2)NC(=O)CC(=O)N3)cc1OC`?
HT1080 IDH1KD tx: -1%; TDP1 cell noCPT: 2%; ELG1 DNA repair: 0%; HT1080NT lethal: 2%; IL-1B inflam inh: 21; TDP1 cell CPT: -11%
